This is an account of results in PubChem BioAssay (EPA / NIEHS).

The source made the active and inactive calls. How the source made its calls: active means hit-call score of the fitted dose curve at least 0.9, where 1 is the maximum; inactive means score below 0.9.

Assay [1] can be described thus: ATG_GRE_CIS: Attagene CIS-FACTORIAL HepG2 Assay for human Glucocorticoid Response Elements (GRE) (AID 2282947). The settings on record: HepG2 GRE cis-reporter, Attagene multiplex mRNA; actives raise or lower the signal. In short, it runs like this:
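Transiently transfected HepG2 cells carrying GRE cis-reporter units (endogenous TF activity) dosed 24 h; reporter mRNA quantified by RT-PCR, 6-FAM labelling, HpaI digestion and capillary electrophoresis. Bidirectional fit versus DMSO baseline.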

Assay [2] is described as follows: ATG_ISRE_CIS: Attagene CIS-FACTORIAL HepG2 Assay for human Interferon Regulatory Factor 1 (IRF1) binding to an Interferon-Stimulated Response Element (ISRE) (AID 2282948). Conditions: HepG2 ISRE cis-reporter (Attagene), mRNA transcription readout; actives raise or lower the signal. In short, it runs like this:
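HepG2 cells transiently transfected with multiplexed cis-promoter reporter units; after 24 h compound exposure, reporter mRNA quantified by RT-PCR, FAM labelling, HpaI digestion and capillary electrophoresis. Bidirectional fit versus DMSO baseline.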

Assay [3] in a line: ATG_M_32_CIS: Attagene CIS-FACTORIAL HepG2 Assay for M32 Transcription Factor (Internal Marker) (AID 2282949).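 Further: background control marker of the multiplexed CIS panel rather than a real target.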 Conditions: HepG2 Attagene cis-factorial M32 reporter, mRNA; actives raise or lower the signal. In short, it runs like this: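 Fluorescent capillary electrophoresis peaks of HpaI-digested, FAM-labelled RT-PCR reporter products give the signal. Source: transiently transfected human liver HepG2 cells, 24 h after chemical dosing; bidirectional fitting against DMSO.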

Assay [4] can be described thus: ATG_M_06_CIS: Attagene CIS-FACTORIAL HepG2 Assay for M06 Transcription Factor (Internal Marker) (AID 2282950). The settings on record: HepG2 Attagene CIS-FACTORIAL M06 internal marker reporter; actives raise or lower the signal. In a few lines: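 Cells (HepG2, transiently carrying cis-driven reporter units) receive chemical for 24 h before RNA isolation. Reporter cDNA is PCR-amplified, FAM-labelled by primer extension, HpaI-digested and sized on a capillary analyser.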

The target in assay [5] is Hypoxia-inducible factor 1-alpha (Homo sapiens) (UniProt Q16665). Put plainly: ATG_HIF1a_CIS: Attagene CIS-FACTORIAL HepG2 Assay for human Hypoxia Inducible Factor 1 (HIF1A) (AID 2282951). The settings on record: HepG2 Attagene cis-factorial HIF1a reporter transcription; actives raise or lower the signal. In a few lines: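 Transient MRTU transfection of human HepG2 liver cells, 24 h compound treatment, then total RNA isolation, oligo(dT) reverse transcription, PCR amplification, fluorescent labelling and capillary electrophoresis of reporter fragments. Gain or loss relative to DMSO.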
Hypoxia-inducible factor 1-alpha (Homo sapiens), sequence (Q16665 whole entry, looked up, the tested form may be a part): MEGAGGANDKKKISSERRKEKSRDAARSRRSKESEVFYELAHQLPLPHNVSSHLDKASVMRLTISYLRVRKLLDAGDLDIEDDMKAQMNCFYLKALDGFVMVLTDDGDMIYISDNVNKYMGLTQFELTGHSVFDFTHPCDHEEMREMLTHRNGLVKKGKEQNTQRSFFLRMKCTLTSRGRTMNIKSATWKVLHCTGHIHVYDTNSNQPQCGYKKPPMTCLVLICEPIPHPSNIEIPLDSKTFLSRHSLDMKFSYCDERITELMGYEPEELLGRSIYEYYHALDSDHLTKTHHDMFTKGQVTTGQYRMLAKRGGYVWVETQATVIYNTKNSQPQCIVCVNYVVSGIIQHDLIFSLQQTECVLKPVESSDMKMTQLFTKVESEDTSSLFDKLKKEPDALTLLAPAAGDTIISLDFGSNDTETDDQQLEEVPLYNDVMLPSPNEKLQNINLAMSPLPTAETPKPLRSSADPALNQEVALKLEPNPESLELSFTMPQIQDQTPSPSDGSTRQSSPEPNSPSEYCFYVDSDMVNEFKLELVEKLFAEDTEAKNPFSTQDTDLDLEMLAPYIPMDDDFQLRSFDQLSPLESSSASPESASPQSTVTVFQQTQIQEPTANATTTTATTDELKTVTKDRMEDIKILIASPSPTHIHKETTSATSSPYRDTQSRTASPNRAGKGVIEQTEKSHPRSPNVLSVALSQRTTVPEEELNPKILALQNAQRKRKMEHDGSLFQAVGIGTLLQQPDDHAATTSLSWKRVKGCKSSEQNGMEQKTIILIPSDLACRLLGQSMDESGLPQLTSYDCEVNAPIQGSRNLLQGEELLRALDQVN

For assay [6], the target named is Hepatocyte nuclear factor 6 (Homo sapiens) (UniProt Q9UBC0). As to the kind of experiment: ATG_HNF6_CIS: Attagene CIS-FACTORIAL HepG2 Assay for human Hepatocyte Nuclear Factor 6 (HNF6) (AID 2282952). Conditions: HepG2 Attagene cis-factorial HNF6 reporter transcription; actives raise or lower the signal. In short, it runs like this: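 Transiently transfected HepG2 cells expressing cis-regulated reporter transcription units were exposed to chemical for 24 h in a 24-well format. Reporter transcript abundance was determined by fluorescence capillary electrophoresis.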
Hepatocyte nuclear factor 6 (Homo sapiens), sequence (Q9UBC0 whole entry, looked up): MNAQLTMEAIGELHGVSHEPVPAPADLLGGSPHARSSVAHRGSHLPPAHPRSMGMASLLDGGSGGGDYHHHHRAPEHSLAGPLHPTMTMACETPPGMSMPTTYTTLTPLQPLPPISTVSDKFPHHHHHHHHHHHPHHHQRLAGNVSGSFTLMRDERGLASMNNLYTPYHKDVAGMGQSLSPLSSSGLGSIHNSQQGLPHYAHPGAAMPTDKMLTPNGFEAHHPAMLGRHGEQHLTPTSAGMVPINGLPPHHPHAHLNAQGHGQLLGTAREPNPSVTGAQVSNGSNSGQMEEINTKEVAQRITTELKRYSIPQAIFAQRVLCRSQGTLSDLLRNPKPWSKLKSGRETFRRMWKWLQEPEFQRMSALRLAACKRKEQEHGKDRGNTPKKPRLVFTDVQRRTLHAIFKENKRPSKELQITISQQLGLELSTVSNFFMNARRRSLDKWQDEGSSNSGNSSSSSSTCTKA

The target of assay [7] is Heat shock factor protein 1 (Homo sapiens) (UniProt Q00613). Put plainly: ATG_HSE_CIS: Attagene CIS-FACTORIAL HepG2 Assay for human Heat Shock Transcription Factor 1 (HSE) (AID 2282953). Conditions: HepG2 HSE cis-reporter, Attagene RNA transcription; actives raise or lower the signal. In short, it runs like this: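 Liver-derived HepG2 cells carry transiently introduced multiple reporter units governed by cis promoters. Reporter RNA measured 24 h post-dose through reverse transcription, PCR amplification, fluorescent labelling and capillary electrophoresis, normalised to DMSO.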
Heat shock factor protein 1 (Homo sapiens), sequence (Q00613 whole entry, looked up): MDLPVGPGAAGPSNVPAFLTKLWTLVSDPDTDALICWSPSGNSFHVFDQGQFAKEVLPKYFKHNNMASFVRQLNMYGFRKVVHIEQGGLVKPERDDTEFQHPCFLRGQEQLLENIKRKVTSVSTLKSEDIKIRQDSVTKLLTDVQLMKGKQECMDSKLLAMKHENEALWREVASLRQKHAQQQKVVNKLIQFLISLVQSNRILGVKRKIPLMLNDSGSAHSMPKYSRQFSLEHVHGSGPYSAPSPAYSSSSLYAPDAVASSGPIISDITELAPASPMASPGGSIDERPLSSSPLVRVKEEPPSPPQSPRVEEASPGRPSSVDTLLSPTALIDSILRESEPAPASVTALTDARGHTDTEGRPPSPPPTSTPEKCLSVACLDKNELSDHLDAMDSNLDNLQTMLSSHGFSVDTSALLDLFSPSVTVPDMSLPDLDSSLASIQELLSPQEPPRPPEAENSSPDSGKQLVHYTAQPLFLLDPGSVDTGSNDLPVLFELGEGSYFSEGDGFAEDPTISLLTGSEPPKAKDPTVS

The nature of assay [8]: ATG_MRE_CIS: Attagene CIS-FACTORIAL HepG2 Assay for human Metal Responsive Element (MRE) (AID 2282954). The settings on record: HepG2 MRE cis-reporter transcription, Attagene multiplex; actives raise or lower the signal. In a few lines:
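HepG2 cells transiently transfected with cis-element-driven reporter units; mRNA measured 24 h after dosing. Reporter transcripts quantified by RT-PCR, FAM labelling, HpaI digestion and capillary electrophoresis; bidirectional fit versus DMSO.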

For assay [9], the target named is Paired box protein Pax-6 (Homo sapiens) (UniProt P26367). Put plainly: ATG_Pax6_CIS: Attagene CIS-FACTORIAL HepG2 Assay for human Paired Box 6 (PAX6) (AID 2282956). Conditions: HepG2 CIS-FACTORIAL PAX6 reporter transcription, RNA readout; actives raise or lower the signal. In short, it runs like this: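 HepG2 cells transiently transfected with multiplexed cis-promoter reporter units (endogenous TF activity) were dosed for 24 h. Reporter mRNA was quantified by RT-PCR, 6-FAM labeling, HpaI digestion and capillary electrophoresis; bidirectional fitting versus DMSO baseline.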
Paired box protein Pax-6 (Homo sapiens), sequence (P26367 whole entry, looked up): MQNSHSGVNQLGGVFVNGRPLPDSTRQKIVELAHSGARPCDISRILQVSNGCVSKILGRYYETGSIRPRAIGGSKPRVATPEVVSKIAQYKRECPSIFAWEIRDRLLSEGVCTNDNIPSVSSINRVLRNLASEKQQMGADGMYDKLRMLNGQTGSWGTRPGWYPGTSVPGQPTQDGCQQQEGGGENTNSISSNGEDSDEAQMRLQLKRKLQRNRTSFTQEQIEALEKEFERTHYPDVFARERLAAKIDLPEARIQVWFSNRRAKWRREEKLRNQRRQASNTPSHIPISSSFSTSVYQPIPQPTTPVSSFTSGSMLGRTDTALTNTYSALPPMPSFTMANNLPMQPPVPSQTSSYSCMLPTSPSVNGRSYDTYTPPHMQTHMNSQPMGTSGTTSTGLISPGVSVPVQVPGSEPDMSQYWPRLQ

A short description of assay [10]: ATG_RORE_CIS: Attagene CIS-FACTORIAL HepG2 Assay for human RAR-related Orphan Receptor Element (RORE) (AID 2282959). Conditions: HepG2 Attagene cis-factorial RORE reporter, mRNA; actives raise or lower the signal. In short, it runs like this: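 Transient MRTU transfection of human HepG2 liver cells (FuGene 6); 24 h compound exposure; TriZol RNA, oligo(dT) RT, PCR, FAM labeling, HpaI cut, CE fragment analysis. DMSO = negative control/baseline.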

The nature of assay [11]: ATG_Sox_CIS: Attagene CIS-FACTORIAL HepG2 Assay for human SRY-box transcription factor (SOX) (AID 2282960). The settings on record: HepG2 Attagene cis-factorial SOX reporter, mRNA; actives raise or lower the signal. In a few lines: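 Endogenous factor activity in human liver HepG2 cells carrying transfected cis-regulated reporter units. RNA taken 24 h post-dose, reverse-transcribed, PCR-amplified and sized by capillary electrophoresis. Gain or loss of signal fitted relative to DMSO.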

A short description of assay [12]: ATG_SREBP_CIS: Attagene CIS-FACTORIAL HepG2 Assay for human Sterol Regulatory Element Binding (SREBP) (AID 2282962). Conditions: HepG2 Attagene cis-factorial SREBP reporter, mRNA; actives raise or lower the signal. In a few lines:
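HepG2 cells transiently transfected with multiplexed cis-element reporter units report endogenous transcription factor activity. After 24 h of chemical exposure, reporter mRNA was quantified by RT-PCR, 6-FAM labelling, HpaI digestion and capillary electrophoresis; bidirectional fits used DMSO as baseline.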

The target in assay [13] is Signal transducer and activator of transcription 3 (Homo sapiens) (UniProt P40763). As to the kind of experiment: ATG_STAT3_CIS: Attagene CIS-FACTORIAL HepG2 Assay for human Signal Transducer and Activator of Transcription 3 (STAT3) (AID 2282963). Conditions: HepG2, Attagene cis-factorial STAT3 reporter transcription; actives raise or lower the signal. In short, it runs like this: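 HepG2 cells transiently transfected with multiple cis-element-driven reporter units report endogenous transcription factor activity. After 24 h compound exposure, reporter mRNA is measured by RT-PCR, 6-FAM labelling, HpaI digestion and capillary electrophoresis. Fitted bidirectionally versus DMSO.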
Signal transducer and activator of transcription 3 (Homo sapiens), sequence (P40763 whole entry, looked up): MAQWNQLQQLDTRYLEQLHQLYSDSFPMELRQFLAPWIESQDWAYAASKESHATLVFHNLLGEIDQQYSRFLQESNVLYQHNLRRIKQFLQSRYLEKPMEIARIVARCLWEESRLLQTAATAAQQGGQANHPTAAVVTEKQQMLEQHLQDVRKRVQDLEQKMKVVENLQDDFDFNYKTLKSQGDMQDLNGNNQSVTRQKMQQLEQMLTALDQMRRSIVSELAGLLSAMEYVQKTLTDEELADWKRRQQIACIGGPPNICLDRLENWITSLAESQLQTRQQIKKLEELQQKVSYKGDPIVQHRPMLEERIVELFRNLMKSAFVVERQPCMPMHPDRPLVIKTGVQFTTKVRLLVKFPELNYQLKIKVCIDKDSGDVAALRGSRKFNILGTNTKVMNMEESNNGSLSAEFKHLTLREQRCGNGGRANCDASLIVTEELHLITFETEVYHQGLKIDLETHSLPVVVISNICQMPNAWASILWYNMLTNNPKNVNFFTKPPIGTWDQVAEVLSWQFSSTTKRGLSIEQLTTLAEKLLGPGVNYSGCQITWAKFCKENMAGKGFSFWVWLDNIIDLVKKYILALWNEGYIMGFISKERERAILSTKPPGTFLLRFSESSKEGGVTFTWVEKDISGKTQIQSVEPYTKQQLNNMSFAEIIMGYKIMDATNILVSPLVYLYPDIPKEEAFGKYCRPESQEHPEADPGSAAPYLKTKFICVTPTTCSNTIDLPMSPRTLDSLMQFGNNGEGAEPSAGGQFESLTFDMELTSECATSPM

Assay [14] can be described thus: ATG_TA_CIS: Attagene CIS-FACTORIAL HepG2 Assay for human TA Basal Promoter (AID 2282964). Conditions: HepG2 Attagene CIS-factorial TA basal promoter reporter; actives raise or lower the signal. In short, it runs like this:
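Background internal-marker endpoint from a 52-component HepG2 cis-reporter panel. Cells treated 24 h; reporter transcripts quantified via RT-PCR and CE fluorescence against DMSO baseline.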

Assay [15] can be described thus: ATG_PPRE_CIS: Attagene CIS-FACTORIAL HepG2 Assay for human Peroxisome Proliferator-activated Response Element (PPRE) (AID 2282958). The settings on record: HepG2 PPRE cis-element reporter, Attagene transcription factor profiling; actives raise or lower the signal. In a few lines:
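HepG2, transient MRTU transfection (cis promoter elements, endogenous TFs). 24 h dosing. RNA → oligo(dT) RT → PCR → 6-FAM primer extension → HpaI digest → CE. Bidirectional fit vs DMSO.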

Assay [16] concerns the target Transcription factor Sp1 (Homo sapiens) (UniProt P08047). Put plainly: ATG_Sp1_CIS: Attagene CIS-FACTORIAL HepG2 Assay for human Specificity Protein 1 (Sp1) (AID 2282961). Conditions: HepG2 Sp1 cis-reporter transcription, actives raise or lower the signal. In short, it runs like this: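 Transient MRTU-transfected HepG2, 24 h compound exposure. Total RNA → oligo(dT) RT → PCR of reporter → 6-FAM primer extension → HpaI digest → CE. Endpoint fitted both directions vs DMSO.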

The nature of assay [17]: ATG_TCF_b_cat_CIS: Attagene CIS-FACTORIAL HepG2 Assay for human T-Cell-Factor with beta-catenin (TCF/b-cat) (AID 2282965). The settings on record: HepG2 TCF/beta-catenin cis-reporter transcription, actives raise or lower the signal. In a few lines: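 HepG2, transient MRTU transfection, cis-element-driven reporters (endogenous TFs). 24 h compound exposure. Readout: reporter mRNA by RT-PCR + 6-FAM primer extension, HpaI digest, capillary electrophoresis. Gain/loss fit vs DMSO baseline.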

The nature of assay [18]: ATG_PXRE_CIS: Attagene CIS-FACTORIAL HepG2 Assay for human Pregnane X Receptor Element (PXRE) (AID 2282957). Conditions: HepG2 Attagene CIS-FACTORIAL PXRE reporter, mRNA; actives raise or lower the signal. In short, it runs like this:
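Cis-element reporter mRNA in human hepatoma HepG2 cells is measured 24 h post-dosing by RT-PCR, primer-extension labeling and capillary electrophoresis; gain or loss of signal is fitted relative to DMSO.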

Transcription factor Sp1 (Homo sapiens), sequence (P08047 whole entry, looked up): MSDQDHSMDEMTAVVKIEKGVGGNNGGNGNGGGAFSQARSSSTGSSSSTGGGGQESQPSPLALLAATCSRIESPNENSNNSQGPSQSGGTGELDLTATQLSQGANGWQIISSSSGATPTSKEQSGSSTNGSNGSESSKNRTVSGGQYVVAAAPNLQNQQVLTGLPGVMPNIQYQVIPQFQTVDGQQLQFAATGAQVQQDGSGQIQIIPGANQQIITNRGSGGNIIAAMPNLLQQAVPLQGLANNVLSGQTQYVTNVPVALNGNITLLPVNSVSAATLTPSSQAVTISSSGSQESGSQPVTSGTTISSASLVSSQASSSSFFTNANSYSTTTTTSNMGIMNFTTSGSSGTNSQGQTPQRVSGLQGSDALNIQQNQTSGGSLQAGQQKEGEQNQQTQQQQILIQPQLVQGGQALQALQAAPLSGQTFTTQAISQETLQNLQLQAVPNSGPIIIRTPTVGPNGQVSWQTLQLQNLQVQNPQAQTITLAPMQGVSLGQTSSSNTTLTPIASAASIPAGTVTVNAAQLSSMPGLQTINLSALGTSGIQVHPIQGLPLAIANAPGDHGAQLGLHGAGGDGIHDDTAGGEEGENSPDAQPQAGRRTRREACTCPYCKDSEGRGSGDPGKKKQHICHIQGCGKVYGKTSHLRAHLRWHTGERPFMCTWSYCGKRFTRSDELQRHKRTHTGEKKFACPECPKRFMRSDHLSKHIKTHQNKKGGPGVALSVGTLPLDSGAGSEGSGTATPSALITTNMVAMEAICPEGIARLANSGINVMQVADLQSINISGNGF

For `OC1CCCC1`, the molecule was classed as inactive in assay [1], in [2], in [3], in [4], in [5] and in assay [6]. The outcome in assay [7], in assay [8], in assay [9], in assay [10], in assay [11] and in [12] was inactive. In addition, the call in [13] and in assay [14] was inactive.
As to `C=CCOCC(O)CCl` (stereo not given), the molecule was called inactive in assay [1], in assay [2], in assay [3], in [4], in [5] and in assay [7]. Moreover, the result in [8], in [9], in [15], in assay [10], in [11] and in assay [16] was inactive. Besides, the call in [12], in assay [13], in assay [14] and in assay [17] was inactive.
For `COC(=O)c1cc(Cl)ccc1[N+](=O)[O-]`, the result in [1], in assay [2], in assay [3], in assay [4], in assay [5] and in assay [6] was inactive. Besides, the call in [7], in assay [8], in [9], in [15], in assay [10] and in [16] was inactive. The result in [12], in [13] and in assay [14] was inactive. In [18], the AC50 (usually the concentration giving half of the maximal activity seen) was 76.1 µM (active).
For the molecule `CCCNC(=O)NS(=O)(=O)c1ccc(Cl)cc1`, the molecule was called inactive in assay [1], in assay [2], in assay [3], in [4], in assay [5] and in [6]. Moreover, the call in assay [7], in [8], in assay [9], in [18], in [15] and in assay [10] was inactive. For the same molecule, the call in [11], in assay [16], in assay [13], in assay [14] and in assay [17] was inactive.
Consider `O=C1CCCC1`, for which the molecule was called inactive in [1], in assay [2], in [3], in assay [4], in [5] and in assay [6]. For the same molecule, the result in assay [7], in assay [8], in assay [9], in assay [10], in [11] and in [16] was inactive. In addition, the result in [12], in [13], in assay [14] and in [17] was inactive. The concentration at half-maximal activity (AC50) in [18] was 62.7 µM (active).
